# About 83,000 compounds went through this panel and 20% of them were active in at least one assay; those are over-represented in the sample as a whole.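 Activity criterion: percent growth below 10, measured after cells in 96-well plates were exposed to a single compound concentration for 48 hours.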 A number with no mark means an inactive call. The source made the active and inactive calls.
# Tested on: MOLT-4 leukemia
# Assay: NCI-60 one-dose screen, 48 h (100 = growth as untreated, 0 = no growth, -100 = all killed)
# Details: 10 µM
# Experimental: Growth inhibition of the MOLT-4 human tumor cell line is measured as a screen for anti-cancer activity. Cells are grown in 96 well plates and exposed to the test compound for 48 hours. Compounds are tested at a single concentration, which is 10^-5 M for most compounds. The reported endpoint is percent growth (GI% or GIPRCNT), where numbers from 0 - 100% represent growth inhibition, and numbers from -100% - 0 represent cell death. For example, a value of 40 represents 60% growth inhibition. A value of 0 means no net growth occurred over the course of the experiment. A value of -40 indicates 40% of cells at the beginning of the experiment died by the end of the experiment. A value of -100 means all cells are dead at the end of the experiment.
# NCI-60 Human Tumor Cell Lines Screen was performed using the standard one-dose NCI protocol, which is described in more detail at https://dtp.cancer.gov/discovery_development/nci-60/default.htm.
# Compounds with GIPRCNT values below 10 were considered active. Activity score was based on GIPRCNT using the following formula: […]
# Score is 0 for GIPRCNT values of 100 or above, 50 for GIPRCNT values of 0, and 100 for GIPRCNT values of -100.
row,SMILES,growth
1,C1CN(CC2CCC(CN3CCOCC3)O2)CCO1 (stereo not given),68.2%
2,COc1ccc(C(=O)CSc2nc(-c3cc(OC)ccc3OC)cc(-c3ccc(OC)cc3)c2C#N)cc1,96.9%
3,CC(=O)N[C@H](C(=O)N[C@@H](CCCNC(=N)N)C(=O)N[C@@H](CCCCN)C(=O)N[C@@H](CCCNC(=N)N)C(=O)N[C@]1(C)CCC/C=C\CCC[C@@](C)(C(=O)N[C@@H](CC(C)C)C(=O)N[C@@H](CC(C)C)C(=O)N[C@@H](CCC(N)=O)C(=O)N[C@@H](CCC(=O)O)C(=O)N[C@@H](CCCNC(=N)N)C(=O)N[C@@H](CCC(=O)O)C(=O)N[C@@H](CC(C)C)C(=O)N[C@H](C(=O)N[C@@H](CCC(=O)O)C(N)=O)C(C)C)NC(=O)[C@H](CCCNC(=N)N)NC(=O)[C@H](CC(C)C)NC1=O)C(C)C,105%
4,COC(=O)c1c[nH]c2cc(OC(C)C)c(OC(C)C)cc2c1=O,109%
5,CC(=O)N[C@H](C(=O)N[C@@H](CCCNC(=N)N)C(=O)N[C@@H](CCCCN)C(=O)N[C@@H](CCCNC(=N)N)C(=O)N[C@]1(C)CCCCCC/C=C\CCC[C@@](C)(C(=O)N[C@@H](CCCNC(=N)N)C(=O)N[C@@H](CCC(=O)O)C(=O)N[C@@H](CC(C)C)C(=O)N[C@H](C(=O)N[C@@H](CCC(=O)O)C(N)=O)C(C)C)NC(=O)[C@H](CCC(N)=O)NC(=O)[C@H](CC(C)C)NC(=O)[C@H](CC(C)C)NC(=O)[C@H](CCCNC(=N)N)NC(=O)[C@H](CCCNC(=N)N)NC(=O)[C@H](CC(C)C)NC1=O)C(C)C,34.6%
6,CC(=O)Nc1cc2c(cc1Cl)Cc1cc(Cl)ccc1-2,103%
7,COc1ccc(/C=C/c2nnc(/C=C/c3ccc(OC)c(OC)c3)o2)cc1OC,20.3%
8,CCN(CC)CCOc1cccc2c1C(=O)c1cccc(OCCN(CC)CC)c1C2=O,8.32% (active)
9,c1cnc2[nH]cc(-c3nc(-c4ccsc4)cs3)c2c1,79.6%
10,Cc1ccc(C(C)C)c(O)c1NC(=O)OC(C)C,122%
11,COc1ccc2cc(-c3nc4ccccc4s3)c(Cl)nc2c1OC,92.7%
12,O=C(CCC(C(=O)c1ccccc1)c1ccccc1)c1ccccc1 (stereo not given),46.2%
13,COc1ccc(C2CC(c3cc(OC)c(OC)c(OC)c3)=NN2)cc1 (stereo not given),73.4%
14,O=C(COc1cccc(/C=C2\CSc3ccc(Cl)cc3C2=O)c1)c1ccc(Cl)cc1,-12.1% (active)
15,CCOc1ccccc1/C=N\N=C\c1ccccc1O,72.5%
16,S=C(NCc1ccccc1)NCc1ccccc1,94.9%
17,COc1cc(C(=O)/C=C/c2c[nH]c3ccccc23)cc(OC)c1OC,17.6%
18,COc1ccccc1/C=N\N/C(N)=N\N=C\c1ccccc1OC,4.77% (active)
19,CCc1ccc(-c2ccc(-n3nc(C)c4c(N)nc(Cc5ccccc5)nc43)cc2)cc1,55.7%
20,Cc1cc(=O)n2nnc3cc(Cl)c(Cl)cc3n12,59.2%

row,SMILES,growth
1,CC(=O)[C@H]1CC[C@]2(C)[C@@H]1CC[C@@H]1[C@@]3(C)CC(CCC#N)(CCC#N)C(=O)C(C)(C)[C@@H]3CC[C@]12C,96.3%
2,C=CCn1c(SCC(=O)Nc2ccc(C(=O)/C=C/c3ccc(Cl)cc3)cc2)nnc1-c1cc(-c2ccccc2)nc2ccccc12,12.8%
3,CC(=O)Nc1ccc(S(=O)(=O)c2ccnc3cc(Cl)ccc23)cc1,68.8%
4,O=C(CSc1nnc(-c2ccc(Cl)cc2)o1)Nc1ccc(C(=O)/C=C/c2ccc(Cl)cc2)cc1,92.6%
5,COc1ccc(-c2cc(-c3ccc(OC)c(OC)c3)nc(SCCCC(=O)NO)n2)cc1,7.15% (active)
6,NS(=O)(=O)c1ccc(N2N=C(c3ccccc3)CCC2=O)cc1,93.2%
7,COc1cc(-c2nn(-c3ccc(NC(=O)NCCNS(=O)(=O)c4ccc(F)cc4)cc3)cc2-c2ccncc2)ccc1Cl,11.6%
8,COc1cc2cc(Oc3ccc(NC(=O)Nc4ccc(Cl)c(Cl)c4)cc3)c(C)nc2cc1OC,3.69% (active)
9,COc1cc(C2CC(c3ccccc3)=NN2C(C)=O)cc(OC)c1OC (stereo not given),29%
10,Cc1ccc(Cl)cc1NC(=O)CCl,32%
11,CC(C)(C)OC(=O)N1CCc2c(sc3ncnc(N/N=C/c4cccc5ccccc45)c23)C1,14.4%
12,CN(C)CCCN1c2ccccc2CCc2ccc(Cl)cc21,30.8%
13,COc1ccc(/C=C2\CCCC3=C2NC(N)=NC3c2ccc(OC)cc2)cc1 (stereo not given),84.2%
14,CC(=O)O[C@@]12CO[C@@H]1C[C@H](O)[C@@]1(C)C(=O)[C@H](O)C3=C(C)[C@@H](OC(=O)[C@H](O)[C@@H](NC(=O)OC(C)(C)C)c4ccccc4)C[C@@](O)([C@@H](OC(=O)c4ccccc4)C12)C3(C)C (stereo not given in full),25.4%
15,CCOC(=O)C1=CSC2=NC3=C(CCC/C3=C\c3cc(OC)c(OC)c(OC)c3)C(c3cc(OC)c(OC)c(OC)c3)N12 (stereo not given),52.7%
16,OCCn1cccn1,95.7%
17,Cc1n[nH]c(C)c1N=Nc1cccc2c1C(=O)c1ccccc1C2=O,84.5%
18,NC(CSC(c1ccccc1)(c1ccccc1)c1cccc2ccccc12)C(=O)O (stereo not given),88.1%
19,CC(C)(C)OC(=O)N1CCc2c(sc3ncnc(N/N=C/c4cccc(Br)c4)c23)C1,18%
20,COc1ccc(C2=Cn3c(CCC(=O)c4nc5ccccc5[nH]4)nnc3SC2)cc1,43.2%

# Reference: PubChem BioAssay (NCI)
